ClpP mod – qHTS Assay for Activators of ClpP. ATP-dependent Clp protease proteolytic subunit (Bacillus subtilis (strain 168)), P80244. purified B. subtilis ClpP, FRET peptide cleavage, 20 min. Potency, µM (series often up to 57.5 µM), inactives show at the top dose activity change, negative = active. hit rate 1.9% among 340,000. AID 651965, 2013; active means well fitted falling curve with a large enough effect; inconclusive means small, poorly fitted or top-dose-only effect; inactive means no such curve, though single readings can be large or run the other way; further: the source files actives as falling curves though it sought activators and does not explain the sign; nearly all actives have a fitted effect of over 65% in size
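Buffer: 100 mM Tris/HCl pH8, 100 mM KCl, 0.05% low protease BSA, 2.5% glycerol, 0.01% Tween-20. ClpP 10 microg/mL final; 20 min RT; delta FRET normalized to ADEP and DMSO controls.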
TDP1 inh – qHTS Assay for Inhibitors of Tyrosyl-DNA Phosphodiesterase (TDP1) | recombinant TDP1, AlphaScreen DNA substrate cleavage | AID 485290, 2010 | Tyrosyl-DNA phosphodiesterase 1 (Homo sapiens), Q9NUW8 | Potency, µM (doses to about 130 µM), inactives show at the highest dose activity change, negative = inhibition, hits mostly inhibitors | hit rate 0.28% among 350,000; further: on the % scale 0 is the no-effect control and ±100 the full control effect; nearly all actives have a fitted effect of over 40% in size
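Recombinant E. coli-expressed Tdp1 (1 nM) preincubated with compound 15 min at RT, then 5'-biotin/3'-phosphotyrosine-FITC DNA substrate (15 nM) added for 5 min. AlphaScreen beads (10 ug/ml) added, 10 min RT; tyrosine-FITC cleavage read as signal loss.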
DT40 TDP1 CPT – qHTS for Inhibitors of human tyrosyl-DNA phosphodiesterase 1 (TDP1): qHTS in cells in presence of CPT. Potency, µM (titrated, usually from 46.2 µM), without a hit: top-dose activity change, negative = growth inhibition, usual class: inhibitors. hit rate 12% among 420,000. chicken DT40 Tdp1-/-;hTDP1 cells + 20 nM CPT, ATP luminescence, 48 h; further: on the % scale 0 is the no-effect control and ±100 the full control effect; nearly all actives have a fitted effect of over 55% in size
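Chicken DT40 Tdp1-/- cells stably complemented with human TDP1 were seeded at 400 cells/well in medium containing 20 nM camptothecin, exposed to pin-transferred compounds, and grown at 37 °C for at least 48 hr. Viability was read as ATP luminescence.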
DT40 TDP1 no CPT – qHTS for Inhibitors of human tyrosyl-DNA phosphodiesterase 1 (TDP1): qHTS in cells in absence of CPT. DT40 Tdp1-/- hTDP1 cells, no CPT, ATP luminescence, 48 h. Potency, µM (titrated, usually from 46.2 µM), for the others: at the top dose activity change, negative = growth inhibition, actives largely listed as inhibitors. hit rate 15% among 420,000. AID 686978, 2013; further: on the % scale 0 is the no-effect control and ±100 the full control effect; nearly all actives have a fitted effect of over 55% in size
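Seeded 400 DT40-hTDP1 cells/well (vehicle DMSO, no 20 nM CPT); pinned compounds; ≥48 hr at 37 °C; CellTiter-Glo luminescence as viability measure.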
* = called active by the depositor; [ ] = another dose, or the depositor's remark. Shown are actives, neighbours in structure and some others; about 17% of the full set was active somewhere. Unless noted, the call rests on the fitted dose curve; in most records, active means well fitted curve in the direction sought with a large enough effect; inconclusive means small, poorly fitted or top-dose-only effect, or another doubt; inactive means no such curve, though single readings can be large; an effect the other way counts as inactive or inconclusive. Potency means the concentration at half of the fitted maximal effect.

For O=C(Nc1ccccc1)c1nc[nH]c1C(=O)NCCCCNC(=O)c1[nH]cnc1C(=O)Nc1ccccc1 the results were ClpP mod -2%, TDP1 inh 2%, DT40 TDP1 CPT 6.5µM* and DT40 TDP1 no CPT 12µM*.
Cc1nn(C2CCS(=O)(=O)C2)c(C)c1C=O (centres undefined) was read as TDP1 inh 6%, DT40 TDP1 CPT inconclusive and DT40 TDP1 no CPT 21µM*.
For COc1ccc(CCNC(=O)c2cc(S(=O)(=O)N3CCCCCC3)ccc2OC)cc1OC the results were TDP1 inh 5%, DT40 TDP1 CPT inconclusive and DT40 TDP1 no CPT inconclusive.
Screening O=C(c1ccccc1)N1CCn2c(nc3ccccc32)C1 returned ClpP mod 9%, TDP1 inh 0%, DT40 TDP1 CPT 6% and DT40 TDP1 no CPT 2%.
COc1ccc(CNc2ncnc3cc(Cl)ccc23)cc1OC was read as ClpP mod 1%, DT40 TDP1 CPT inconclusive and DT40 TDP1 no CPT 13µM*.
`O=Cc1cn(-c2ccccc2)nc1-c1ccccc1` gave ClpP mod 1%, DT40 TDP1 CPT inconclusive and DT40 TDP1 no CPT inconclusive.
Screening Cc1ccc(NC(=O)CSc2nccn2C2CCCC2)cc1 returned ClpP mod 0%, TDP1 inh 2%, DT40 TDP1 CPT inconclusive and DT40 TDP1 no CPT inconclusive.
Screening CCCCCCCCN1C(=O)[C@H](CC(=O)NCCCOCCCC)C[C@@]2(C(=O)OC)CCCCC=C12 returned ClpP mod 1%, DT40 TDP1 CPT 13µM* and DT40 TDP1 no CPT 18µM*.
Screening CCOC(=O)c1cnc(SC2CC(=O)N(c3cccc(OC)c3)C2=O)nc1N (centres undefined) returned ClpP mod -4%, TDP1 inh 9%, DT40 TDP1 CPT inconclusive and DT40 TDP1 no CPT inconclusive.
N#Cc1c(NC(=S)NC(=O)c2ccccc2)sc2c1CCCC2 was read as ClpP mod 0%, TDP1 inh -3%, DT40 TDP1 CPT inconclusive and DT40 TDP1 no CPT inconclusive.
CC(C)CN(C(=O)CSc1nc2ccccc2o1)c1c(N)n(Cc2ccccc2)c(=O)[nH]c1=O was read as ClpP mod -4%, TDP1 inh 1%, DT40 TDP1 CPT 18µM* and DT40 TDP1 no CPT 21µM*.
Screening Cc1cc(-c2ccccc2)nc(N/N=C/c2cccnc2)n1 returned TDP1 inh 9%, DT40 TDP1 CPT -23% and DT40 TDP1 no CPT -28%.
For NC(N)=NN=C1c2ccccc2-c2ccccc21 the results were DT40 TDP1 CPT 27% and DT40 TDP1 no CPT inconclusive.
For CSC(=S)N/N=C(\C)c1ccccc1 the results were ClpP mod 1%, TDP1 inh 8%, DT40 TDP1 CPT 3.3µM* and DT40 TDP1 no CPT inconclusive.
CCOC(=O)c1c(Nc2ccc(O)cc2)nnc(-c2ccccc2)c1-c1ccccc1 was read as ClpP mod 2%, DT40 TDP1 CPT inconclusive and DT40 TDP1 no CPT inconclusive.
CCN(CC)C(=O)c1ccc(C(=O)c2ccccc2)cc1 was read as ClpP mod -10%, TDP1 inh 2%, DT40 TDP1 CPT -16% and DT40 TDP1 no CPT -21%.
Screening CCOC(=O)N1CCC(N2Cc3cccc(C(=O)Nc4cc(F)ccc4F)c3C2=O)CC1 returned ClpP mod -1%, TDP1 inh -1%, DT40 TDP1 CPT inconclusive and DT40 TDP1 no CPT inconclusive.
For Cc1sc(NC(=O)c2ccccc2)c(C(c2ccccn2)N2CCN(CCO)CC2)c1C (centres undefined) the results were ClpP mod 1%, TDP1 inh -3%, DT40 TDP1 CPT 10µM* and DT40 TDP1 no CPT 9.2µM*.
Screening O=C(/C=C/c1ccccc1O)c1ccco1 returned ClpP mod 1.6µM*, DT40 TDP1 CPT 18µM* and DT40 TDP1 no CPT 21µM*.
Screening CN(C)Cc1ccccc1-c1nccc(N(C)Cc2ccco2)n1 returned DT40 TDP1 CPT 21µM* and DT40 TDP1 no CPT inconclusive.
For CCOc1ccc(OCC)c(NC(=O)CCc2nc3cccnc3n2Cc2cccs2)c1 the results were ClpP mod -6%, TDP1 inh 6%, DT40 TDP1 CPT inconclusive and DT40 TDP1 no CPT 16µM*.
`COc1ccc(OC)c(Nc2nc(NCc3ccco3)c3ccccc3n2)c1` gave DT40 TDP1 CPT inconclusive and DT40 TDP1 no CPT 23µM*.
For COc1cc(OC)c(OC)cc1/C=C/c1ccc2ccccc2[n+]1C the results were ClpP mod 1%, DT40 TDP1 CPT 0.89µM* and DT40 TDP1 no CPT 0.71µM*.
For COc1cccc(/C=C/C(=O)c2ccc(NS(=O)(=O)c3ccc(C)cc3)cc2)c1 the results were ClpP mod -5%, TDP1 inh 3%, DT40 TDP1 CPT 18µM* and DT40 TDP1 no CPT 21µM*.
For COc1ccc(CN2C(=O)c3cccnc3C2=O)cc1S(=O)(=O)N(C)c1ccc(C)cc1 the results were ClpP mod -2%, TDP1 inh 2%, DT40 TDP1 CPT -14% and DT40 TDP1 no CPT 11%.
For Cc1cc(O)c(C(=O)c2cnc3c(c2)COc2ccccc2-3)cc1Cl the results were ClpP mod 13%, TDP1 inh 8%, DT40 TDP1 CPT inconclusive and DT40 TDP1 no CPT inconclusive.
Screening COC(=O)c1ccc(Cn2c(C)c(C(=O)NCc3cccs3)sc2=O)o1 returned ClpP mod -2%, DT40 TDP1 CPT inconclusive and DT40 TDP1 no CPT inconclusive.
Screening S=C(Nc1ccc(Br)cc1)NC1CCCC1 returned ClpP mod 0%, TDP1 inh -1%, DT40 TDP1 CPT inconclusive and DT40 TDP1 no CPT 21µM*.
For Cc1ncc2c(c1CNS(=O)(=O)c1cccs1)CCN(C(=O)/C=C/c1cc(F)cc(F)c1)C2 the results were DT40 TDP1 CPT -6%[9.04 µM] and DT40 TDP1 no CPT 23µM*.
For Cc1ccc2c(=O)cc(C(=O)Nc3sc4c(c3C(=O)NCC3CCCO3)CCCC4)oc2c1C (centres undefined) the results were ClpP mod 1%, TDP1 inh 5%, DT40 TDP1 CPT -3% and DT40 TDP1 no CPT -17%.

Screening results as filed in PubChem.
